Only some compounds are listed: those with a hit (about 6.9% of all), similar ones and a draw of the others.
SKKanGAS inh: blocks kanamycin growth of S. pyogenes SKKanGAS strain; BacTiter-Glo, 6 h; inhibition, % at 7.5 µM; 1.3% of 300,000 active; AID 1662;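 active = mean replicate score, as percent of positive control median, at least 50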;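 also: strain carries kanamycin resistance gene driven by streptokinase promoter and grows in 40 µg/ml kanamycin; loss of luminescence reflects streptokinase promoter inhibition or plain growth inhibition; 0% = median of DMSO wells and 100% = positive control at its reference dose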
Beta cell apopt: blocks beta cell apoptosis | AID 435005 | protection from apoptosis, % (test concentration not listed) | 0.8% of 300,000 active | INS-1E cytokine-induced death, ATP luminescence, 48 h; percent of positive-control rescue, neutral wells zero;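 active = Every replicate reaches about 75%, or at least half do and their mean reaches it too, limit read from the data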;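 also: 0% = cytokine-treated negative control wells and 100% = positive control rescue; higher means more ATP so stronger rescue from cytokine killing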
MPTP block: blocks calcium-induced mitochondrial swelling | isolated mouse mitochondria, Ca2+ swelling absorbance, 30 min | inhibition, % at 10 µM | 1.4% of 360,000 active | AID 602449;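 active = inhibition of 50% or more, scaled per plate between neutral and stimulator controls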;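 also: 0% = DMSO wells given calcium and 100% = 1 mM EGTA wells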
Mdm2 MdmX PPI: human Mdm2/MdmX binding inhibition; 3% of 330,000 active; inhibition, % at 8 µM; SaOS-2 split-luciferase Mdm2/MdmX complementation, luminescence; O15151+Q00987;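 active = inhibition of at least 50% at 8 µM in the primary screen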
Target sequence (O15151 whole entry, looked up): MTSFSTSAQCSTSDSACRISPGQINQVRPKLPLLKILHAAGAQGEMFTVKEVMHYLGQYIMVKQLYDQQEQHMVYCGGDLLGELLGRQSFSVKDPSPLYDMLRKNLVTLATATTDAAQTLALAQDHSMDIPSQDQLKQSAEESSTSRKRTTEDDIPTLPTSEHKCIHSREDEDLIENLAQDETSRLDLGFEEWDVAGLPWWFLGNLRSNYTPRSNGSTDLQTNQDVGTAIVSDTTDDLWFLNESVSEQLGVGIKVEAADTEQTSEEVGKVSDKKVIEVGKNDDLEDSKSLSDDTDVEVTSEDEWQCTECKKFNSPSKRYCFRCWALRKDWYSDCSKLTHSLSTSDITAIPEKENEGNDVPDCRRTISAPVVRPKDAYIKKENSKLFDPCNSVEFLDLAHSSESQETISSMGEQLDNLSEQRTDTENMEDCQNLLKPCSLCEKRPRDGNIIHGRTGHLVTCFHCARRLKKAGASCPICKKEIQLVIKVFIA
Target sequence (Q00987 whole entry, looked up): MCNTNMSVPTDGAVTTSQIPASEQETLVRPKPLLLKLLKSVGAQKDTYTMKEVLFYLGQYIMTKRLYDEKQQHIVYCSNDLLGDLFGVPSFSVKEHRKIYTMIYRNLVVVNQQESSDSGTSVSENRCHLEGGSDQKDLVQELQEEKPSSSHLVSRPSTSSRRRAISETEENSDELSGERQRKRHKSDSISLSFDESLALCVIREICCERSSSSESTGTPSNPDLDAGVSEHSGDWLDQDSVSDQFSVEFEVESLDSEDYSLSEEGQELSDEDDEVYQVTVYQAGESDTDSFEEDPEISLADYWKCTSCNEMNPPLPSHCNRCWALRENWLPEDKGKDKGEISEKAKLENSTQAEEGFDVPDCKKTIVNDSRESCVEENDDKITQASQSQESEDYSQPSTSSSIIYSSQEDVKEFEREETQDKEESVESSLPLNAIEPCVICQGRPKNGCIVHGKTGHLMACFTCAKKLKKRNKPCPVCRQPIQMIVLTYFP
CSC inhib: blocks cancer stem cells | cancer stem cell-like cells viability, luminescence | inhibition, % at 7.5 µM | 1.1% of 300,000 active | AID 2717; in the data active = inhibition above about 75%; tested in HMLE shEcad cells
GRIN3A LBD mod: NR3A (human) ligand-binding domain modulation; NR3A LBD differential scanning fluorimetry, Tm shift; 0% = protein alone, 100% = glycine-bound protein; Tm shift relative to glycine control, % at 25 µM; 2.5% of 340,000 active; AID 1259313;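 active = melting temperature shift of at least 10% of the positive control shift, at one fixed dose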
Mdm2 MdmX conf: human Mdm2/MdmX binding inhibition, confirmed; shares compounds with Mdm2 MdmX PPI; AID 489028; luminescent assay; inhibition, % at 8 µM; 55% of 10,000 active; in the data active = inhibition above about 40%
FLuc counter: inhibits full-length luciferase, flagging false Mdm2/MdmX hits | shares compounds with Mdm2 MdmX PPI | SaOS-2 full-length luciferase counterscreen, luminescence | inhibition, % at 8 µM | 77% of 6,200 active;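 active = mean inhibition at 8 µM reaching about 37%, which flags the compound as non-specific, limit read from the data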;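 also: p53-null SaOS-2 cells with luciferase driven by a doxycycline-inducible promoter; compound on cells about two nights before reading with doxycycline added after day one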
Active calls of the source: *; ? = inconclusive; / = no result shown.

SMILES | SKKanGAS inh | Beta cell apopt | MPTP block | Mdm2 MdmX PPI | CSC inhib | GRIN3A LBD mod | Mdm2 MdmX conf | FLuc counter
Cc1nnc(NC(=O)c2nc(S(=O)(=O)Cc3ccccc3C)ncc2Cl)s1 | 8 | -38 | 0 | 95* | 85* | 1 | 71* | 52*
Cc1ccccc1-c1cnc(C(O)c2ccc(Cl)cc2)[nH]1 (centres undefined) | / | / | 2 | / | / | / | / | /
CN(C(=O)c1ccc(S(=O)(=O)c2cccc(Cl)c2)c([N+](=O)[O-])c1)C1CCCCC1 | -12 | -9 | 48 | 73* | 47 | -3 | 60* | 29
CC1CC(C)CN(C(=O)C2CCN(C(=O)Nc3ccccc3)CC2)C1 (centres undefined) | -15 | -7 | -1 | 29 | 5 | -1 | / | /
CN(C)S(=O)(=O)Oc1ccsc1C(=O)Nc1ccc(Cl)c(Cl)c1 | 7 | -5 | 1 | 21 | 24 | 5 | / | /
COc1ccc(CNC(=O)Cn2nnc(-c3ccc(NC(=O)C4CCCCC4)cc3)n2)cc1 | -10 | 3 | 3 | 61* | 8 | -2 | 15 | /
O=C(O)CCC(=O)Nc1ccc(-n2ccc(C(F)(F)F)n2)cc1 | 15 | -3 | 0 | 11 | -2 | -1 | / | /
Cc1ccccc1-n1nnnc1SCC(N)=O | 4 | -8 | -2 | -7 | -14 | -1 | / | /
COc1ccc(NS(=O)(=O)c2cc(NC(=O)c3sccc3C)ccc2N2CCOCC2)cc1 | 8 | 7 | 3 | 57* | 40 | -7 | 64* | 64*
COc1ccc2nc(NC(=O)CSC3=NCCS3)sc2c1 | 3 | -20 | 0 | 8 | -15 | -1 | / | /
COc1ccc(C)c2sc(NC(=O)CCS(=O)(=O)c3ccccc3)nc12 | 12 | 4 | 0 | 77* | 0 | -4 | 69* | 45*
C#CC1(O)CCC2C3CCc4cc(O)cc(C)c4C3CCC21C (centres undefined) | / | / | 0 | / | / | -5 | / | /
CCCN(CCC)S(=O)(=O)c1ccc(C(=O)Nc2nnc(-c3cc(OC)cc(OC)c3)o2)cc1 | 102* | / | -29 | 51* | 57 | 1 | 1 | /
O=C(O)c1ccccc1C(=O)OCc1c(-c2ccccc2)ncc2ccccc12 | / | -2 | -2 | 6 | 0 | -1 | / | /
Cc1ccc2oc(=O)c3cc(C(=O)NCCCN4CC(C)CC(C)C4)sc3c2c1 (centres undefined) | 3 | 6 | 1 | 50* | 11 | -1 | 17 | /
COc1ccc2c(Cn3cnc4cc([N+](=O)[O-])ccc4c3=O)cc(=O)oc2c1 | 7 | 2 | 1 | 60* | 65 | 0 | 73* | 20
Clc1ccc(CSc2nncn2-c2ccc3c(c2)OCCO3)cc1 | 17 | 0 | 2 | 51* | 75 | -2 | 60* | 48*
O=C1C(=O)N(c2nccs2)C(c2ccccc2F)/C1=C(\O)c1ccc2c(c1)OCCO2 (centres undefined) | 21 | -7 | -1 | 71* | 24 | -1 | 68* | 37*
Cc1ccc(C(=O)O/N=C(\N)c2ccccc2)c(Cl)c1 | -4 | / | 2 | 80* | -8 | 5 | 58* | 120*
Cc1ccc(S(=O)(=O)N2CCN(C(=O)COC(=O)COc3ccccc3C(C)C)CC2)c(C)c1 | / | / | 0 | / | / | 3 | / | /
COc1ccc(S(=O)(=O)N2CCCOC2CNC(=O)C(=O)NCCc2ccco2)cc1C (centres undefined) | 10 | 0 | -1 | 53* | 17 | 2 | 60* | 61*
Cc1ccc(-n2c(C)cc(C3N=C(N)Nc4nc5ccccc5n43)c2C)c(C)c1 (centres undefined) | 42 | 14 | 6 | 72* | 13 | -23 | 28 | /
NS(=O)(=O)c1ccc(CCNC(=O)c2ccc(C#CC3(O)CCCCC3)cc2)cc1 | -2 | 5 | 3 | 70* | 48 | -6 | 68* | 72*
Cc1cc(Oc2ccc(-c3nnc(-c4ccccc4)o3)cc2[N+](=O)[O-])ccc1Cl | -4 | 1 | 3 | 75* | -10 | 0 | 2 | /
O=c1oc2ccc3ccccc3c2cc1-c1nc2ccccc2o1 | -11 | -2 | 0 | -1 | 3 | -18 | / | /
SMILES | SKKanGAS inh | Beta cell apopt | MPTP block | Mdm2 MdmX PPI | CSC inhib | GRIN3A LBD mod | Mdm2 MdmX conf | FLuc counter
Cc1onc(-c2c(Cl)cccc2Cl)c1C(=O)N[C@@H]1C(=O)N2[C@@H]1SC(C)(C)[C@@H]2C(=O)O | 4 | 5 | -1 | 12 | 3 | -1 | / | /
CN(C)S(=O)(=O)c1ccc(NC(=S)NC(=O)C2CCC2)cc1 | 16 | 0 | 1 | 26 | -7 | 5 | / | /
Cc1ccccc1-c1ncc(CN2CCC(CO)(CCCc3ccccc3)CC2)cn1 | 3 | -2 | 2 | 19 | 4 | 2 | / | /
O=C(NNC1=C(C(=O)C(F)(F)F)CCC1)c1ccccc1O | 87* | 16 | 0 | 50 | / | -10 | 39 | /
COc1ccc(CNC(=O)Cn2nc(C(F)(F)F)c(Br)c2C)cc1 | 9 | -6 | 0 | -2 | -13 | -3 | / | /
O=C(C1=C(O)C(=O)N(c2ncccn2)C1c1ccc(Cl)cc1)c1ccco1 (centres undefined) | 5 | 1 | 0 | -4 | -10 | -1 | / | /
COC(=O)c1ccc(N2C(=O)C3CC=CC(C)C3C2=O)cc1 (centres undefined) | -24 | -1 | 1 | 8 | -1 | 0 | / | /
Cc1[nH]c(N=Nc2ccccc2)nc1N=Nc1ccccc1 | ? | 100* | 47 | 77* | 105* | -22 | 84* | 24
COc1cc(C(CCN2CCCC2)c2c(OC)cc(OC)c3c(-c4ccccc4)cc(=O)oc23)cc(OC)c1OC (centres undefined) | 8 | -1 | -1 | 78* | -11 | 0 | 32 | /
CC(/C=N/NC(=O)c1cccc([N+](=O)[O-])c1)=C\c1ccccc1 | -1 | 0 | 1 | 74* | / | 1 | -30 | /
N/C(=N\OC(=O)c1cc(Br)ccc1Cl)c1ccccn1 | 3 | / | -1 | -103 | -7 | -1 | / | /
Cc1ccccc1N1C(=O)c2ccccc2N2C(=O)c3ccccc3C12 (centres undefined) | -1 | 2 | 3 | 17 | 0 | -1 | / | /
CCc1ccc(CN2CCCC(CNC(=O)c3cccc(OC)c3OC)C2)cc1 (centres undefined) | -3 | 5 | 1 | 15 | -5 | 1 | / | /
COc1ccc(-n2nc([N+](=O)[O-])c(=NCCc3ccc(C)cc3)n2O)cc1 | 2 | 3 | 2 | -17 | / | -5 | / | /
COc1cc(CC(=O)OCC(=O)N2CCCCC2C)cc(OC)c1OC (centres undefined) | 2 | -8 | 1 | 1 | -13 | -1 | / | /
